RmlCD inh 1536: M. tuberculosis RmlC/RmlD coupled enzyme inhibitors, primary screen, biochemical, compound mixtures, 384-well, from 1536-well plates | RmlC+RmlD coupled enzyme assay, percent inhibition; primary screen in compound mixtures | inhibition, % at 3.6 µM | 160,000 compounds, 0.03% hits; in the data active means inhibition mostly above about 34%, no sharp cut-off
Numbers without * were called inactive. This excerpt belongs to a sample that is enriched for hits.

SMILES | RmlCD inh 1536
Fc1ccc(-c2nc3ccccc3[nH]2)cc1 | 10
Cc1oc2c(CN3CCOCC3)c(O)ccc2c(=O)c1-c1ccccc1 | 66*
COc1ccc(-c2cc(=NCCC(=O)O)c3cc(C)ccc3o2)cc1 | 32*
COCCn1c(=N)c(C(=O)NCCc2ccc(OC)cc2)cc2c(=O)n3cccc(C)c3nc21 | 11
O=c1[nH]c(/C=C/c2ccc(Br)cc2)nc2c1cnn2-c1ccccc1 | -7
CN(C)S(=O)(=O)c1ccc(C(=O)OCCn2cnc3c2c(=O)n(C)c(=O)n3C)cc1 | 13
CCc1ccc(-c2cn3nc(-c4ccccc4)cnc3n2)cc1 | 70*
CCC1=NN(C(=O)c2cccnc2)C(O)(C(F)(F)F)C1 (stereo not given) | 1
CC(=O)Nc1c(-c2ccc(F)cc2)nc2ccccn12 | 21
COc1cc(OC)c(NC(=S)NCc2ccc(F)cc2)cc1Cl | -12
Cc1ccc(NC(=O)c2ccc(C(C)(C)C)cc2)cc1[N+](=O)[O-] | -10
O=S(=O)(Nc1cccc2c1CCCC2)c1ccc(Cl)cc1 | -6
O=C(NC1CCCc2ccccc21)C(Cc1ccccc1)NS(=O)(=O)c1cccs1 (stereo not given) | -8
Cc1cccc(N=Cc2cc(Br)cc(Cl)c2O)c1 | -15
COc1ccc(/C=N/Nc2nc(-c3ccc(C)cc3)c(NC(C)=O)s2)cc1OC | 5

Source: PubChem BioAssay
